Reference: PubChem BioAssay (NCI)
Where “and” joins values, the source holds several entries; their conditions need not be identical. Equal entries are not always repeated. The panel holds about 83,000 compounds, 20% with a hit somewhere; the sample as a whole holds those more often.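 How to read the values: 0–100, growth inhibition (40 = 60% inhibited); 0, no net growth; -100 to 0, cell death (-40 = 40% of starting cells died; -100 = all dead).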 Values without a mark were called inactive. Calls of active or inactive are those of the source. Rule for the calls: active = growth percent below 10; inactive = the rest.

Each compound was assayed on MDA-MB-468 breast (assay: NCI-60 one-dose screen, 48 h (100 = growth as untreated, 0 = no growth, -100 = all killed)). Conditions: 10 µM unless noted.

| Compound | growth |
| --- | --- |
| Clc1ccc(/C=C2\CCCC3C2=Nc2ccccc2NC3c2ccc(Cl)cc2)cc1 (stereo not given) | 60% |
| CCCCc1nc2c(N)nc3ccccc3c2n1Cc1ccc(OC)cc1 | 41.2% |
| CCOC(=O)/C(C#N)=C/c1cccc(C)c1 | 90.9% |
| COc1ccc(/C=N\Nc2nc(SCC(C)C)nc(-c3ccc(OC)cc3)c2C#N)cc1 | 71.8% |
| CCOc1ccccc1-c1cc(-c2cccs2)c(C#N)c(=O)[nH]1 | 2.06% (active) |
| O=[N+]([O-])c1cccc(N=Cc2ccc3c(c2)OCO3)c1 | 103% |
| COc1cc2nc(Cl)nc(Nc3cccc(C(=O)/C=C/c4ccc(Cl)cc4)c3)c2cc1OC | 63.8% |
| Oc1ccc(Cn2cc3c(c2-c2ccccc2)CCc2cnoc2-3)cc1 | 89.2% |
| COc1cc(-c2nn(-c3cccc(NC(=O)c4cccc(C(F)(F)F)c4)c3)cc2-c2ccncc2)ccc1Cl | -19.4% (active) |
| C=CCN(C)C | 102% |
| Cc1nn(-c2ccccc2)c2nc(N)c(C3=NCCO3)nc12 | 113% |
| NC(=O)c1c(NC(=S)Nc2ccc(OC(F)(F)F)cc2)sc2c1CCC1(C2)OCCO1 | 94.7% |
| O=C(O)c1cccc(CN2CCN(c3cc4c(cc3F)c(=O)c(C(=O)O)cn4C3CC3)CC2)c1O | 101% |
| CC(C)(C)c1nn(-c2ccccc2)c2c1C(=O)CSC(c1ccc3c(c1)OCO3)N2 (stereo not given) | 120% |
| O=C1/C(=C/c2ccc(Cl)cc2)CCC/C1=C\c1ccc(Cl)cc1 | 67.9% |
| Cc1cc(N(CCCNc2ccnc3cc(Cl)ccc23)Cc2ccco2)nc(N2CCN(C)CC2)n1 | 73.7% |
| Cc1c(C(=O)NO)sc2ncnc(Nc3ccc(NC(=S)Nc4ccccc4)cc3)c12 | 104% |
| CC(C)(C)OC(=O)N[C@@H](Cc1ccccc1)C(=O)N(Cc1ccccc1)C1(C(=O)NCc2ccccc2)CCN(Cc2ccccc2)CC1 | 7.09% (active) |
| Cc1ncc(C(=O)Nc2ccc(CN3CCN(C)CC3)c(C(F)(F)F)c2)cc1C#Cc1cnc(N)c2ncccc12 | 63.1% |
| O=C(OCc1ncc(-c2ccc(C(F)(F)F)cc2)c(NC2CCCCCC2)n1)c1c(F)c(F)c(F)c(F)c1F | 16.9% |

| Compound | growth |
| --- | --- |
| Cc1cc(C)n(-c2nc(-c3cccs3)c(C#N)c(=O)[nH]2)n1 | 112% |
| CCOC(=O)Nc1ccc2nc(N3CCCCCC3)sc2c1 | -4.19% (active) |
| Cc1cccc2sc(/N=C(\N)C(Br)Br)nc12 | -33.6% (active) |
| CCCCCOC(=O)c1ccccc1O | 107% |
| CCCCCCNC(=O)Oc1ccc(/C(=C(\C)c2ccc(Cl)cc2)c2ccc(OCCN(C)C)cc2)cc1 | 84.3% |
| CCCc1c(C)nc2scc(-c3ccc(Cl)cc3)n2c1=O | 97.9% |
| CCCCCCCC/C=C/CCCCCCCC1=NCC[N+]1(CCO)CCO | 23% |
| O=Nc1ccc(O)cc1 | 78.3% and 93.9% |
| O=C(Nc1nc(-c2ccccc2Cl)cs1)c1cc(-c2ccc(Br)cc2)nc2ccccc12 | 5% (active) |
| COc1ccccc1/C=C/C=N/NC1=NC2C(S1)N(C)C(=O)N2C (stereo not given) | -5.34% (active) |
| CC1(C)CCCC2=C1C(=O)N(SC(Cl)(Cl)Cl)C2=O | 79.6% |
| NC(=S)NNC1CCCCC1 | 99% |
| CC[C@@]1(O)C(=O)OCc2c1cc1n(c2=O)Cc2cc3c(CN(C)C)c(O)ccc3nc2-1 | -58.2% (active) |
| CN(C)c1ccc(/C=C(\C#N)c2cc3ccccc3[nH]2)cc1 | -3.07% (active) |
| O=C(Nc1ccccc1)Nc1nc2ccc([N+](=O)[O-])cc2s1 | -22.6% (active) |
| COC(=O)[C@H]1Cc2c([nH]c3ccccc23)[C@@H](c2cccs2)N1 | 101% |
| CCOc1ccc(Nc2ccnc3cc(Cl)ccc23)cc1 | -1.66% (active) |
| Cc1cc(C)c2sc(=O)n(Cc3nnc(SCCC(=O)O)o3)c2n1 | 110% |
| COc1ccc(N2CCC(=O)NC2=S)cc1 | 100% |
| COc1cc(C(=O)/C=C/c2sc(Cl)nc2Cl)cc(OC)c1OC | -50.9% (active) |
